This passage reports Potency, outcome and activity change, negative = inhibition results from PubChem BioAssay (NCATS).

Unmarked numbers belong to inactive results. Inconclusive results are not listed. The source made the active and inactive calls. The call rests on the fitted dose curve; in most records, active means well fitted curve in the direction sought with a large enough effect; inconclusive means small, poorly fitted or top-dose-only effect, or another doubt; inactive means no such curve, though single readings can be large; an effect the other way counts as inactive or inconclusive.

Test [1] relates to Zika virus NS2B-NS3 protease (unlinked complex). Description: Primary screen GU Rhodamine qHTS for Zika virus inhibitors: Unlinked NS2B-NS3 protease assay (AID 1347159). Further: nearly all actives have a fitted effect of over 60% in size. Further: potency means the concentration at half of the fitted maximal effect. On activity change, negative = inhibition: on the % scale 0 is the no-effect control and ±100 the full control effect. The essentials: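 Noncovalent NS2B hydrophilic domain/NS3 protease complex (25 nM final) in 10 mM Tris-HCl pH 8.0, 0.01% Tween 20, preincubated 15 min with compounds (up to 114 microM), then 1.5 microM Rhodamine110 substrate. Fluorescence change over 15 min fitted to 4-parameter Hill.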
In general terms: In qHTS, concentration-response curves come from the screen itself.

Test [2] concerns Zika virus NS2B-NS3 protease (linked construct). Description: Primary screen NINDS Rhodamine qHTS for Zika virus inhibitors (AID 1347160). Further: nearly all actives have a fitted effect of over 55% in size. On activity change, negative = inhibition: on the % scale 0 is the no-effect control and ±100 the full control effect. The essentials: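 Purified NS2B-NS3 protease with the NS2B hydrophilic domain joined by a flexible linker (25 nM) in 10 mM Tris-HCl pH 8.0, 0.01% Tween 20, preincubated 15 min at RT with compound; Rhodamine110 peptide substrate 1.5 µM; fluorescence change over 15 min; 4-parameter Hill fit.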

A short description of test [3]: qHTS to identify inhibitors of the type 1 interferon - major histocompatibility complex class I in skeletal muscle: primary screen against the NCATS Pharmaceutical Collection (AID 1347407).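 Further: luminescence of HiBiT knocked into endogenous HLA-B as interferon-induced MHC class I level.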 Further: potency means the concentration at half of the fitted maximal effect. On activity change, negative = inhibition: on the % scale 0 is the no-effect control and ±100 the full control effect. The essentials: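 Immortalized human myoblasts (C25cl48) with HiBiT knocked into endogenous HLA-B*08:01 were stimulated with 4.0 ng/ml IFN-beta and treated with compounds ([…] top 46 uM) for 24 hrs at 37 C. HiBiT lytic luminescence read.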

Test [4] can be described thus: qHTS to identify inhibitors of the type 1 interferon - major histocompatibility complex class I in skeletal muscle: primary screen against the NCATS Mechanism Interrogation Plate v5.0 (MIPE) Libary (AID 1347411).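 Further: plate controls were vehicle for no effect and reference inhibitor for full effect; nearly all actives have a fitted effect of over 65% in size.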 The essentials: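 Luminescence from HiBiT-tagged endogenous HLA-B*08:01 served as the MHC class I read-out. CRISPR-engineered C25cl48 human myoblasts received 4.0 ng/ml IFN-beta plus compound for 24 hrs, with an 11-point, 1:3 series topping at 46 uM final.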

Test [5] in a line: Vero cells viability qHTS for Zika virus inhibitors (AID 1347167). Further: potency means the concentration at half of the fitted maximal effect. The method, boiled down: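 Counter-screen for cytotoxicity of hits from NS2B-NS3 protease qHTS. Overnight-attached cells (2.5 x 10^5 cells/mL, DMEM/4% FBS) were dosed in titration, incubated 24 to 48 hours, then assayed by CellTiter Glo.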
A short description of test [6]: Tertiary RLuc qRT-PCR qHTS assay for Zika virus inhibitors (AID 1347169). Further: nearly all actives have a fitted effect of over 55% in size. Further: potency means the concentration at half of the fitted maximal effect. On activity change, negative = inhibition: top concentration of the series differs between compounds; on the % scale 0 is the no-effect control and ±100 the full control effect. The method, boiled down:
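Vero cells (1,000/well) infected with recombinant ZIKV-RLuc (Cambodian) at MOI 1-2 after compound addition, 48-72 hrs at 37 degrees C. Live-cell Renilla luciferase substrate added; luminescence read after 1-1.5 hrs.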
(In general: In qPCR the cycle at which signal appears reflects the starting amount.)

Test [7] can be described thus: ZIKV-mCherry secondary qHTS for Zika virus inhibitors (AID 1347158). Further: potency means the concentration at half of the fitted maximal effect. On activity change, negative = inhibition: top concentration of the series differs between compounds. The essentials: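 Vero, 5,000 cells/well, o/n 37 °C; cpd pin-transferred in DMSO; ZIKV-mCherry MOI 1, 48-72 h 37 °C; 32% PFA stock fix, Hoechst; imaged 10x DAPI/mCherry; mCherry+ threshold 450 RFU; % infection.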
Test [8] concerns Zika virus NS2B-NS3 protease (linked). As to the kind of experiment: 384 well plate NINDS AMC confirmatory qHTS for Zika virus inhibitors (AID 1347163). Further: nearly all actives have a fitted effect of over 50% in size. Further: potency means the concentration at half of the fitted maximal effect.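 On activity change, negative = inhibition: linked protease at 5 30 or 60 nM final depending on run; fluorescence of AMC released from Ac-VKTGKR-AMC peptide cleaved by the protease; top concentration of the series differs between compounds; 0% = no-inhibitor control and -100% = no-enzyme control.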 The essentials:
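Linked NS2B-NS3 protease (final 5 nM, 30 nM or 60 nM) was preincubated with compounds (final up to 1 mM) for ~15 minutes. Ac-VKTGKR-AMC substrate (final 30 microM) then reacted for 25 minutes at room temperature in the dark. Fluorescence (ex 355/em 460 nm) was normalized to no-enzyme and no-inhibitor controls.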

Test [9] has as its system Zika virus NS2B-NS3 protease (linked construct). Description: 384 well plate NINDS Rhodamine confirmatory qHTS for Zika virus inhibitors (AID 1347164).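 Further: fluorescence from protease cleavage of Ac-LKRR-rhodamine 110 substrate; potency means the concentration at half of the fitted maximal effect; nearly all actives have a fitted effect of over 65% in size.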 The method, boiled down: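 Linked NS2B-NS3 protease (final 5, 30 or 60 nM) preincubated ~15 minutes with compounds, then 10 microM Ac-LKRR-Rhodamine 110 added. Fluorescence (485/538 nm) read after 25 minutes at room temperature, normalized to no-enzyme and no-inhibitor controls.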

Test [10] can be described thus: qHTS for inhibitors of adenylyl cyclases using a fission yeast platform: a pilot screen against the NCATS LOPAC library (AID 1347410).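 Further: plate controls were DMSO vehicle for no effect and DPI positive control for full effect.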 The method, boiled down:
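S. pombe CHP2027 (AC9-GNAS-PDE4D2) carrying PKA-repressed fbp1-GFP, incubated 18 h at 30C in EMM with LOPAC compounds at up to 57 uM. GFP gain-of-signal read by laser scanning cytometry; DMSO negative control.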

For the compound `Cc1cc2c(s1)Nc1ccccc1N=C2N1CCN(C)CC1`, the Potency result in test [1], in test [2], in test [3] and in [4] was “inactive” throughout.

For the compound `OC(CN1CCN(c2cccc(Cl)c2)CC1)C(c1ccccc1)c1ccccc1` (stereo unspecified), the Potency result in test [1] and in [2] was “inactive” in each case.

Turning to `COCCCOc1ccnc(CS(=O)c2nc3ccccc3[nH]2)c1C` (stereo unspecified), the Potency entry in [1], in test [2] and in test [3] was “inactive” each time.

In the case of `Cc1ccc(NC(=O)c2ccc(CN3CCN(C)CC3)cc2)cc1Nc1nccc(-c2cccnc2)n1`, the Potency entry in [1] and in [2] was “inactive” in each case.

For the compound `O=C(O)c1cccc(-c2noc(-c3ccccc3F)n2)c1`, the Potency entry in test [1], in test [2] and in [3] was “inactive” in each case.

As for `CC(C)C[C@H](NC(=O)[C@H](Cc1ccccc1)NC(=O)c1cnccn1)B(O)O`, the Potency entry in test [1], in test [2] and in test [5] was “inactive” each time. Besides, the values for the Potency in test [6] and in test [3] were 0.037 µM (active) and 0.0745 µM (active), respectively.

As to `CCC(C)(Oc1ccc(C2(c3ccc(OC(C)(CC)C(=O)O)cc3)CCCCC2)cc1)C(=O)O` (stereo unspecified), the Potency in test [1] was 31.6 µM (active). Moreover, the Potency result in test [3] is “inactive”.

As to `C=C(c1ccc(C(=O)O)cc1)c1cc2c(cc1C)C(C)(C)CCC2(C)C`, the Potency in [7] was 7.08 µM (active); in test [1], 3.16 µM (active); in test [8], 22.4 µM (active); in test [9], 7.94 µM (active). Also, the Potency entry in test [3] was “inactive”.

Turning to `CN(C)CCCC1(c2ccc(F)cc2)OCc2cc(C#N)ccc21` (stereo unspecified), the Potency result in test [1] and in test [2] was “inactive” each time. Besides, in test [10], the call was inactive.

Turning to `O=c1c(O)c(-c2cc(O)c(O)c(O)c2)oc2cc(O)cc(O)c12`, the Potency result in test [7] and in test [4] was “inactive” each time. Also, the Potency was 158 µM (active) in [8] and 39.8 µM (active) in [9]. For the same compound, the activity change, negative = inhibition in test [6] is 40.4% [at 3.57 µM]. Moreover, the compound was classed as inactive in test [10].

As for `CN(c1nccc(=O)[nH]1)C1CCN(c2nc3ccccc3n2Cc2ccc(F)cc2)CC1`, the Potency result in test [2] and in [3] was “inactive” throughout.

Regarding `O=c1c(O)c(-c2ccc(O)cc2O)oc2cc(O)cc(O)c12`, the Potency result in test [7] and in test [6] was “inactive” in each case. Besides, the Potency was 141 µM (active) in test [8] and 50.1 µM (active) in test [9]. In test [10], the call was inactive.

Turning to `Cc1ccc(Nc2nccc(N(C)c3ccc4c(C)n(C)nc4c3)n2)cc1S(N)(=O)=O`, the Potency entry in [1] and in test [2] was “inactive” in each case.

As for `CC(=O)NC[C@H]1CN(c2ccc(N3CCOCC3)c(F)c2)C(=O)O1`, the Potency entry in test [1], in test [2] and in test [4] was “inactive” each time. Moreover, the outcome in test [10] was inactive.

For `COc1ccccc1N1CCN(CCN(C(=O)C2CCCCC2)c2ccccn2)CC1`, the Potency entry in [1], in test [2] and in [4] was “inactive” each time. The call in test [10] was inactive.

Take `COc1ccc2cc([C@H](C)C(=O)O)ccc2c1`: the Potency result in test [1] and in test [2] was “inactive” in each case. Moreover, the compound was called inactive in [10].

Consider `Cc1nc(Nc2ncc(C(=O)Nc3c(C)cccc3Cl)s2)cc(N2CCN(CCO)CC2)n1`, for which the Potency result in [7], in test [1], in test [2] and in [8] was “inactive” throughout. In addition, the Potency in test [5] was 282 µM (active); in [6], 0.224 µM (active).

As for `CCN(CCO)CCCC(C)Nc1ccnc2cc(Cl)ccc12` (stereo unspecified), the activity change, negative = inhibition in [1] was 15.4% [at 11.5 µM]; in test [2], -6.84% [at 4.91 µM]; in [3], -5.56% [at 3.83 µM]; in [4], 7.97% [at 5.1 µM].

For `Cc1nccn1CC1CCc2c(c3ccccc3n2C)C1=O` (stereo unspecified), the Potency entry in test [1], in test [2] and in test [3] was “inactive” each time.

Consider `CC(=O)O[C@H]1C(=O)[C@@]2(C)C([C@H](OC(=O)c3ccccc3)[C@]3(O)C[C@H](OC(=O)[C@H](O)[C@@H](NC(=O)c4ccccc4)c4ccccc4)C(C)=C1C3(C)C)[C@]1(OC(C)=O)CO[C@@H]1C[C@@H]2O` (stereo partly specified), for which the Potency result in test [1], in [2] and in [4] was “inactive” each time.

As to `CC(C)c1nc(CN(C)C(=O)N[C@H](C(=O)N[C@@H](Cc2ccccc2)C[C@H](O)[C@H](Cc2ccccc2)NC(=O)OCc2cncs2)C(C)C)cs1`, the Potency entry in test [1], in test [2] and in test [3] was “inactive” throughout.

As to `CCCS(=O)c1ccc2nc(NC(=O)OC)[nH]c2c1` (stereo unspecified), the Potency entry in [2] and in test [3] was “inactive” each time.

On to `CC(C)c1ccc2c(c1)c(SC(C)(C)C)c(CC(C)(C)C(=O)O)n2Cc1ccc(Cl)cc1`, for which the Potency in test [8] and in test [9] was 14.1 µM (active) throughout. The compound was called inactive in test [10].

Regarding `O=C(OC1C[C@H]2CC[C@@H](C1)[N+]21CCCC1)C(O)(c1ccccc1)c1ccccc1` (stereo partly specified), the Potency result in test [1], in [2] and in test [3] was “inactive” throughout.

Turning to `CN(C)c1ccc(O)c2c1C[C@H]1C[C@H]3[C@H](N(C)C)C(=O)C(C(N)=O)=C(O)[C@@]3(O)C(=O)C1=C2O`, the Potency is 141 µM (active) in [8] and 89.1 µM (active) in test [9]. Besides, the Potency entry in test [5], in test [3] and in [4] was “inactive” each time.

`c1cnc2cc3c(cc2n1)C1CNCC3C1`: the Potency entry in test [1], in [2], in [3] and in [4] was “inactive” in each case. In addition, the compound was classed as inactive in [10].

With `CCC1=C(C)CN(C(=O)NCCc2ccc(S(=O)(=O)NC(=O)NC3CCC(C)CC3)cc2)C1=O` (stereo unspecified), the Potency entry in test [2], in test [3] and in test [4] was “inactive” each time.

With `COc1c(O)cc2c(c1O)[C@@H]1O[C@H](CO)[C@@H](O)[C@H](O)[C@H]1OC2=O`, the Potency entry in test [2] was “inactive”.
